Anesthetic bind: binds horse apoferritin like a general anesthetic; P02791; apoferritin/1-aminoanthracene competitive binding, fluorescence; Potency, µM (titrated, usually from 77.5 µM), most hits filed as inhibitors; 0.074% of 350,000 active; AID 485281; also: nearly all actives have a fitted effect of over 20% in size
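In PBS, apoferritin at 10 uM is loaded with 1-AMA from a 50% saturated solution. After 10 min of compound exposure at ambient temperature, reduced 535 nm fluorescence indicates probe displacement.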
B2AR arrestin: recruits beta-arrestin to the human beta2-adrenergic receptor | P07550 | beta-arrestin recruitment to beta2AR, cell-based reporter | Potency, µM (top dose mostly 46.1 µM), most hits filed as activators | 0.02% of 330,000 active | AID 492947; also: nearly all actives have a fitted effect of over 65% in size
Chronic BCR inh: blocks chronic active B-cell receptor signaling | 0.05% of 340,000 active | AID 493014 | ABC-DLBCL IkBa-CBG/CBR reporter, luminescence ratio, 4 h | Potency, µM (top dose mostly 46.1 µM), hits mostly inhibitors; active = well fitted inhibition curve with a large enough effect in the signal ratio, with a control signal flat, not every such curve was filed as active; inconclusive = small, poorly fitted or top-dose-only effect, or effect the other way, or a change in a side signal; the % refers to the signal ratio
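Doxycycline induced both beetle luciferases in TMD8 lymphoma cells; IKK-driven degradation limits the IkappaBalpha-fused green signal, while red luminescence normalises for cell number and nonspecific effects. Compounds tested up to 46 uM, 4 hrs.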
MBNL1 CUG block: blocks human MBNL1 binding to CUG repeat RNA. Q9NR56. TR-FRET MBNL1-His/biotin-(CUG)12 binding, 665/545 ratio. Potency, µM (highest dose often 57.5 µM), usual class: inhibitors. 0.036% of 280,000 active. AID 2675; active = well fitted inhibition curve with a large enough effect in the signal ratio, with a control signal flat, not every such curve was filed as active; inconclusive = small, poorly fitted or top-dose-only effect, or effect the other way, or a change in a side signal; inactive = no such curve, though single readings can be large or run the other way; the % refers to the signal ratio
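TR-FRET readout: Ex 340 nm, 665/545 nm emission ratio, normalized to buffer-only (basal) and MBNL1-(CUG)12 controls. Complex of MBNL1-His with Biotin-(CUG)12, compounds 92 nM–58 uM, incubated 60 min at room temperature.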
GLS inh: blocks human kidney-isoform glutaminase activity; O94925; GLS enzymatic activity, qHTS titration; Potency, µM (doses to about 45.5 µM), most hits filed as inhibitors; 0.21% of 410,000 active
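hKGA; 45 mM KH2PO4 pH 8.2 + 0.02% Tween-20; cpd via pin tool; 1 mM Gln soln; GluOx/HRP/Amplex Red; RT 30 min; fluor. t0 & final.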
GLS confirm: confirmation of human glutaminase inhibitors. 35 tested, under 10 active. Potency, µM (series often up to 46.1 µM), actives largely listed as inhibitors. AID 624261. biochemical glutaminase enzyme inhibition assay. shares compounds with GLS inh; calls by dose curve
GLS HRP counter: counter-screen for glutaminase inhibitors: HRP coupled enzyme inhibition; shares compounds with GLS inh; HRP/glutamate oxidase coupled Amplex Red fluorescence counterscreen; activity change, negative = inhibition, % at 46.1 µM; 35 tested, under 10 active; AID 624262
GLS HEK tox: reduces HEK-293 viability in glutaminase inhibitor counter-screen; shares compounds with GLS inh; HEK-293 viability, CellTiter-Glo luminescence, 24 h; activity change, negative = cytotoxicity, % at 46.1 µM; 35 tested, under 10 active
A number is an active result; – = inactive; ? = inconclusive; · = no result shown. Rows were chosen to be rich in hits. Some 0.35% of all compounds tested hit in one or more screens of this group. Unless noted, calls follow the shape of the dose curve; as a rule, active = well fitted curve in the direction sought with a large enough effect; inconclusive = small, poorly fitted or top-dose-only effect, or another doubt; inactive = no such curve, though single readings can be large; an effect the other way counts as inactive or inconclusive.

SMILES	Anesthetic bind	B2AR arrestin	Chronic BCR inh	MBNL1 CUG block	GLS inh	GLS confirm	GLS HRP counter	GLS HEK tox
C=C1C[C@@]23C[C@]1(O)CC[C@@H]2[C@]12C=C[C@@H](O)[C@](C)(C(=O)O1)[C@H]2[C@H]3C(=O)O	–	·	·	·	·	·	·	·
COc1ccccc1NC(=O)C1=C(C)Nc2nc(-c3ccco3)nn2C1c1cccc(C)c1 (stereo unspecified)	–	·	·	·	–	·	·	·
O=C(O)c1ccccc1NS(=O)(=O)c1cccc(NS(=O)(=O)c2cc(Br)ccc2Br)c1	·	–	–	·	?	?	–	–
COC(=O)c1scc(-c2ccc(C)cc2)c1S(=O)(=O)N1CCN(c2ccccc2F)CC1	–	·	·	·	–	·	·	·
Cc1ccc(S(=O)(=O)Nc2cc(C)c(O)c(Sc3n[nH]c(C)n3)c2)cc1	–	–	–	–	10µM	?	?	–
COc1ccccc1N(C)S(=O)(=O)c1ccc(C(=O)OCC(=O)N(C)c2ccccc2)cc1	–	–	–	–	7.1µM	–	–	–
Cc1oc2c(cc(NS(=O)(=O)c3ccc(Cl)cc3)c3ccccc32)c1C(=O)O	–	–	–	–	16µM	?	–	–
CC(=O)c1c(C)oc2c1cc(NS(=O)(=O)c1ccc(Br)cc1)c1ccccc12	–	·	?	·	–	·	·	·
Cc1ccc(S(=O)(=O)Nc2ccc(O)c3ccccc23)c(C)c1	–	–	?	?	7.9µM	?	–	–
CCN(CC)S(=O)(=O)c1ccc(NS(=O)(=O)c2cccc(C)c2)cc1	?	–	–	–	?	–	–	–
CCCCCCNC(=O)Nc1ccc(S(=O)(=O)Nc2ccc(CCNC[C@H](O)COc3ccc(O)cc3)cc2)cc1	–	·	·	·	·	·	·	·
COc1ccc(NS(=O)(=O)c2cc(NC(=O)[C@H](C)NC(N)=O)ccc2N2CCCC2)cc1	·	–	?	·	16µM	–	?	–
Cc1[nH]c2ccccc2c1C(=O)COC(=O)Cn1cnc2ccccc21	–	–	–	–	–	·	·	·
CN(C(=O)CSc1nc2ccc(NC(=O)c3ccc(F)cc3)cc2s1)c1ccccc1	–	·	·	·	–	·	·	·
CCS(=O)(=O)Nc1cc(OC)c(OC)cc1Cc1nccc2cc(OC)c(OC)cc12	–	–	?	–	–	·	·	·
CCOc1cc(C(=O)NCCc2csc3nc(-c4ccccc4F)nn23)cc(OCC)c1OCC	–	·	·	·	–	·	·	·
Cc1ccc(S(=O)(=O)Nc2cc(Cl)c(O)c3ncccc23)cc1	–	–	–	–	7.1µM	?	–	?

From PubChem
